In PubChem BioAssay AID651664 (NMMLSC, 2012):
Screen size: about 1,800 compounds; fewer than 10 were called active.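 Rule for the calls: active = inhibition of granule release above a set limit; inactive = the rest.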 Only a sample is shown.

Experiment: LAMP-1 surface externalization blockers in TALL-104 cells – cell-based, flow cytometry, validation set (AID 651664)
Settings: TALL-104 LAMP-1 externalization, at 15.2 µM, hits give high values, stimulated with thapsigargin and PMA

inhibition, active:
Cn1c(-c2ccccc2Br)n[nH]c1=S 89.2%

inhibition, inactive:
COC(=O)c1ccc(CSc2nc3ccccc3c(=O)n2-c2ccccc2)o1 -0.9%
COCCNc1nc2ccccc2nc1NS(=O)(=O)c1ccc(C)cc1C 2.3%
S=c1[nH]nc(-c2ccccc2Cl)n1CC1CCCO1 (stereo not given) -1.9%
CC1=CC=CN2CC(O)CN=C12 (stereo not given) 1%
COc1ccccc1N(C(=O)c1ccco1)C(C(=O)NC1CCCC1)c1cccnc1 (stereo not given) -0.8%
O=C(COC(=O)c1ccccc1)NCc1ccco1 -0.5%
COCCCNC(=O)C1CCC(=O)N1Cc1ccccc1Cl (stereo not given) 0.7%
COC(=O)c1ccc(N2C(=O)CC(SCCN)C2=O)cc1 (stereo not given) -1.8%
Cc1noc(NS(=O)(=O)c2ccc(NC(=O)Nc3ccc(Cl)c(Cl)c3)cc2)c1C 0%
CCC(C#CCN1CCCCC1)(CC)OCCC#N 25.8%
Cc1nc(NCc2ccco2)c2oc3ccccc3c2n1 -2.5%
Cc1ccc(-c2nc(N)c3c(-c4ccc(C)cc4)nn(C(C)(C)C)c3n2)cc1 0%
Cc1nnc(N(CCC#N)CCC#N)s1 0%
O=C(/C=N/O)Nc1ccc(F)cc1 -2.8%
Clc1ccc(-c2nnnn2-c2ccc(Cl)c(Cl)c2)cc1Cl -0.4%
NC(=S)N/N=C/c1ccc(-c2cccc([N+](=O)[O-])c2)o1 1.9%
CC(NC(=O)NCCCC(=O)O)(C(F)(F)F)C(F)(F)F 2%
CCOC(=O)c1c(NC(=O)Cc2cccs2)sc(C(=O)N2CCCCC2)c1C -4.7%
[O-]C1=N/[N+](=C/c2ccccc2Cl)CC1 -2.2%
Cc1cc2c(cc1C)NC(c1nc3ccccc3[nH]1)C1=C(CC(C)(C)CC1=O)N2 (stereo not given) -3.1%
COCCCn1c(-c2ccccc2Cl)n[nH]c1=S 4.6%
CC1(C)Cc2c(sc3ncn4nc(-c5ccco5)nc4c23)CO1 -1.3%
O=C(Nc1cc(C(F)(F)F)ccc1N1CCOCC1)c1cccnc1Cl -2.8%
Fc1ccccc1/C=N/Nc1nn[nH]n1 -1.6%
CO/N=C/C(=N\Nc1ccc(OC)cc1)C(=O)c1ccc(OC)cc1 0.7%
CC(=O)c1ccc(N2CCN(CCC#N)CC2)c(F)c1 8.2%
N#Cc1ccc(C(=O)Nc2ccc(S(=O)(=O)NC3=NCCCCC3)cc2)cc1 4.4%
COc1ccc(C(CNC(=O)c2ccc(N3CCCC3=O)cc2)N(C)C)cc1 (stereo not given) -2%
O=C(c1ccc(F)cc1)c1ccc(N2CCCC2)cc1 -4.5%
Cc1ccc(S(=O)(=O)N2CCOCC2)cc1C(=O)OCC(=O)N1CCc2ccccc2C1 -0.4%
OCCN=c1cc(-c2ccccc2)oc2ccc(Cl)cc12 3.5%
CCC(CC)NC(=O)c1cc2c(C)nn(Cc3ccccc3Cl)c2s1 -0.5%
O=C(c1ccccc1)N(CCN1CCOCC1)C1(C(=O)Nc2ccccc2)CCCCC1 5.2%
O=C(Nc1ccccc1)N1CCN(c2ccccn2)CC1 -1.4%
COc1ccc(C)cc1-n1nnnc1SCc1cn2ccsc2n1 -3.3%
O=C(/C=C/Nc1cccc(C(F)(F)F)c1)c1ccc(Oc2ncccn2)cc1 -1%
C=CCn1c(-c2ccco2)n[nH]c1=S -0.5%
Cc1nn2c(N)c(C#N)cnc2c1-c1ccc(Cl)cc1 2.5%
Cc1cccc(N2CCN(CC(=O)Nc3ccc(-n4cnnn4)cc3)CC2)c1C -0.6%
O=C(Oc1ccccc1)N1CCN(c2ccc(F)cc2)CC1 6.6%
Nc1ncnc2nc(SCc3ccc(Cl)cc3Cl)[nH]c12 6.3%
Fc1cc2nc(-c3ccncc3)[nH]c2cc1F -0.1%
COC(=O)CN1C(=O)CSc2ncccc21 0.6%
COc1ccc(CCNC(=O)c2ccccc2NC(=O)c2ccco2)cc1OC -1.7%
Cc1ccc(NC(=O)c2cc(S(=O)(=O)Nc3ccc(C)cc3)cs2)cc1 0.6%
Cc1ccc(-n2nc(C)c3cc(C(=O)O)sc32)cc1 5.6%
COC(=O)c1ccc(CN2CCN(Cc3ccc(C(=O)OC)o3)CC2)o1 2.2%
Cc1nc2cc(S(=O)(=O)N3CCC(C(=O)O)CC3)ccc2n1C1CCCC1 -3.7%
COc1ccc(N=C2S/C(=C\c3ccc(C)s3)C(=O)N2CC(C)C)cc1 -0.3%
COc1ccc(NC(=O)c2cccc(S(=O)(=O)N3CCOCC3)c2)cn1 1.5%
O=c1[nH]c(CO)nc2c1oc1ccccc12 -3.5%
CC(C)(C)NC(=O)Cc1ccc(S(=O)(=O)N2CCCC2)s1 -1.8%
Cc1occc1C(=O)NC(C)CCc1ccccc1 (stereo not given) 6.4%
O=C(CSc1nnc(-c2cccs2)n1-c1ccccc1)Nc1ccccc1 22.8%
Cc1ccc(C(=O)Cn2cnc3ccccc3c2=O)cc1C 6.9%
COc1ccccc1NC(=O)CC1COc2ccccc2O1 (stereo not given) -0.3%
C/C(=N/OC(=O)c1ccc(F)cc1)c1ccc(C)cc1 0.7%
O=C(NCC1CCCO1)/C(=C\c1ccco1)NC(=O)c1ccccc1 (stereo not given) -2.2%
CCOc1ccccc1N1CC(C(=O)Nc2nccs2)CC1=O (stereo not given) -1.1%
CC1CCCN(C(=O)C2CCN(CC3CC=CCC3)CC2)C1 (stereo not given) -1.1%
CCC(C)N=CC1=C(O)CC(c2ccccc2)CC1=O (stereo not given) -2.1%
Cc1cc(C)c(S(=O)(=O)NCc2cn3c(C)csc3n2)c(C)c1 -4.5%
N/C(=N\OS(=O)(=O)c1ccccc1)c1ccncc1 -2.3%
CCN(CC)C(=O)CSc1ncnc2c1nnn2-c1ccc(OC)cc1 -0.1%
